Calls of active or inactive are those of the source.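 The calls were made as follows: active = compounds whose cell count with miR-34 switched on is under 0.7 times the count with it off; inactive = the rest.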
Assay: viability loss with induced miR-34 in A549 – imaging, A549 dox-inducible miR-34, nuclei and caspase counts, primary screen (AID 1347080); also: test concentration not given here
Details: A549 miR-34 inducible, Hoechst nuclei count, 48 h
[1] = stronger effect = lower value, cell number ratio, induced over uninduced
[2] = measured here: relative caspase fold change +Dox/-Dox
[3] = measured here: total cells with miR-34 induction, stronger effect = lower value
[4] = measured here: total cells without miR-34 induction

Row | Structure (SMILES) | fold change [1] | fold change [2] | cell count [3] | cell count [4]
1 | CCCCC[C@@H](O)/C=C/[C@H]1[C@H](O)CC(=O)[C@@H]1CCCCCCC(=O)O | 0.974 (inactive) | 1.39 | 5460 | 5600
2 | O=C(O)CCC/C=C\C[C@H]1C(=O)C=C[C@@H]1/C=C/[C@@H](O)COc1ccccc1 | 0.91 (inactive) | 1.28 | 5700 | 6260
3 | O=C(NCCN1CCC(n2c(=O)[nH]c3cc(Cl)ccc32)CC1)c1ccc(F)cc1 | 0.968 (inactive) | 1.46 | 6040 | 6240
4 | CC[C@@H]1/C=C(\C)C[C@H](C)C[C@H](OC)[C@H]2O[C@@](O)(C(=O)C(=O)N3CCCC[C@H]3C(=O)O[C@H](/C(C)=C/[C@@H]3CC[C@@H](O)[C@H](OC)C3)[C@H](C)[C@@H](O)CC1=O)[C@H](C)C[C@@H]2OC | 0.914 (inactive) | 1.28 | 3590 | 3930
5 | C=CC[C@@H]1/C=C(\C)C[C@@H](C)C[C@H](OC)[C@H]2O[C@@](O)(C(=O)C(=O)N3CCCC[C@H]3C(=O)O[C@H](/C(C)=C/[C@@H]3CC[C@@H](O)[C@H](OC)C3)[C@H](C)[C@@H](O)CC1=O)[C@H](C)C[C@@H]2OC | 0.908 (inactive) | 0.315 | 5040 | 5550
6 | O=C(O)CCC/C=C\C[C@H]1[C@@H](O)CC(=O)[C@@H]1/C=C/[C@@H](O)CCc1ccccc1 | 0.982 (inactive) | 1.03 | 5860 | 5960
7 | CCCCCCCCCCCCCCCC(=O)OC[C@@H](O)COP(=O)(O)O | 0.985 (inactive) | 0.427 | 5760 | 5850
8 | COc1ccc2c(c1)c(CC(=O)Nc1ccc(NC(C)=O)cc1)c(C)n2C(=O)c1ccc(Cl)cc1 | 1.05 (inactive) | 1.43 | 5880 | 5610
9 | CCOC(=O)c1ccnc(C(=O)OCC)c1 | 0.975 (inactive) | 0.9 | 5540 | 5690
10 | CCCCC/C=C\C/C=C\CCCCCCCC(=O)O[C@H](COC(=O)CCCCCCCCCCCCCCC)COP(=O)(O)OCCN | 0.789 (inactive) | 0.779 | 4540 | 5760
11 | O=C(O)CCC/C=C\C[C@H]1C(=O)C=C[C@@H]1/C=C/[C@@H](O)CCc1ccccc1 | 0.944 (inactive) | 0.959 | 5880 | 6220
12 | COc1ccc(/C=C/c2cc(Cl)cc(Cl)c2)cc1 | 1.04 (inactive) | 0.753 | 5410 | 5220
13 | CC1CCN=C(N)C1 (stereo not given) | 0.966 (inactive) | 0.767 | 6190 | 6410
14 | COc1ccc2c(c1)c(CC(=O)NCCc1ccccc1)c(C)n2C(=O)c1ccc(Cl)cc1 | 1.02 (inactive) | 0.638 | 6040 | 5920
15 | CC(C)OC(=O)CCC/C=C\C[C@@H]1[C@@H](/C=C/C(=O)COc2cccc(C(F)(F)F)c2)[C@H](O)C[C@@H]1O | 0.979 (inactive) | 1.05 | 6150 | 6280
16 | CCCCC[C@H](O)/C=C/[C@H]1C(=O)C[C@H](O)[C@@H]1C/C=C\CCCC(=O)NC(CO)CO | 0.913 (inactive) | 1.9 | 5680 | 6220
17 | CCCCC/C=C\C/C=C\C/C=C\C/C=C\CCCC(=O)OCC | 0.807 (inactive) | 0.655 | 5170 | 6410
18 | CCCCCCCC/C=C\CCCCCCCCCCCC(N)=O | 1.07 (inactive) | 0.823 | 6240 | 5820
19 | CCCCC[C@H](O)/C=C/[C@H]1CC[C@H](O)[C@@H]1C/C=C\CCCC(=O)O | 0.956 (inactive) | 1.76 | 6120 | 6400
20 | CCCCC[C@H](O)/C=C/[C@H]1C(=O)C[C@H](O)[C@@H]1C/C=C\CCCC(=O)NCCO | 1.05 (inactive) | 1.15 | 6200 | 5900

Row | Structure (SMILES) | fold change [1] | fold change [2] | cell count [3] | cell count [4]
21 | CCCCCCCCCCCCCCCC(=O)NCCS(=O)(=O)O | 1.07 (inactive) | 0.86 | 6370 | 5950
22 | CC/C=C/C[C@H](O)/C=C/[C@H]1[C@H](O)CC(=O)[C@@H]1C/C=C\CCCC(=O)O | 0.915 (inactive) | 1.46 | 5700 | 6230
23 | CCCCCCCC/C=C/CCCCCCCC(=O)O | 1.1 (inactive) | 0.875 | 6340 | 5750
24 | CCCCCCCC/C=C\CCCCCCCCCCCCCC(=O)NCCS(=O)(=O)O | 0.871 (inactive) | 0.338 | 5170 | 5940
25 | CCCCC/C=C\C=C\[C@H](O)CCCCCCCC(=O)O | 1.01 (inactive) | 1.02 | 5810 | 5740
26 | O=C1OC2(c3ccc(O)cc3Oc3cc(OS(=O)(=O)c4c(F)c(F)c(F)c(F)c4F)ccc32)c2ccccc21 (stereo not given) | 1.09 (inactive) | 0.755 | 6600 | 6070
27 | CC(C)(O)c1ccccc1CC[C@H](SCC1(CC(=O)O)CC1)c1cccc(/C=C/c2ccc3ccc(Cl)cc3n2)c1 | 1.04 (inactive) | 0.195 | 5500 | 5280
28 | COC(=O)[C@H](Cc1ccccc1)NC(=O)/C=C/c1ccc(O)cc1 | 1 (inactive) | 0.674 | 6500 | 6490
29 | CCCCCC(=O)CC[C@H]1C=CC(=O)[C@@H]1C/C=C\CCCC(=O)O | 0.899 (inactive) | 1.77 | 5230 | 5820
30 | CCCCCC/C=C\CCCCCCCCCCOC(C)=O | 0.943 (inactive) | 0.538 | 5570 | 5900
31 | CCCCC[C@H](O)/C=C/[C@H]1[C@H](O)CC(=O)[C@@H]1C/C=C\CCCC(=O)Oc1ccc(NC(C)=O)cc1 | 0.993 (inactive) | 0.876 | 6020 | 6060
32 | O=C(O)CCCCCC[C@@H]1[C@@H](CC[C@@H](O)CCc2cccc(C(F)(F)F)c2)[C@H](O)C[C@@H]1O | 1.13 (inactive) | 1.38 | 6150 | 5440
33 | CCCCC[C@H](O)/C=C/[C@@H]1[C@@H](CCCCCCC(=O)O)[C@H](O)C[C@H]1O | 0.962 (inactive) | 1.22 | 6020 | 6250
34 | O=C1C(c2ccccc2)N(c2ccc(Br)cc2)C(=O)N1c1ccc(Br)cc1 (stereo not given) | 0.936 (inactive) | 0.667 | 5960 | 6370
35 | CCCCCCCCCCCC(=O)NC[C@]1(C)CCC[C@]2(C)c3ccc(C(C)C)cc3CC[C@@H]12 | 0.97 (inactive) | 1.59 | 6180 | 6370
36 | CCCCCCCC(=O)CC[C@@H]1[C@@H](C/C=C\CCCC(=O)O)[C@@H](O)C[C@H]1O | 0.944 (inactive) | 1.3 | 5400 | 5720
37 | CCCCCCCCC#CCCCCCCCC(=O)c1nc2ncccc2o1 | 1.03 (inactive) | 1.11 | 6180 | 5990
38 | O=C(O)c1c[nH]c2c(ccc3cccnc32)c1=O | 0.93 (inactive) | 0.866 | 5740 | 6180
39 | CC(C)CCC[C@@H](C)[C@H]1CC[C@H]2[C@@H]3CC(=O)[C@@]4(O)C[C@@H](O)CC[C@]4(C)[C@H]3CC[C@]12C | 0.89 (inactive) | 2.89 | 5340 | 6000
40 | CC(=O)c1ncc([C@@H](O)[C@H](O)[C@H](O)CO)[nH]1 | 0.931 (inactive) | 2.05 | 5900 | 6330

Row | Structure (SMILES) | fold change [1] | fold change [2] | cell count [3] | cell count [4]
41 | CN(C)c1ccc(C(=O)NCCCCCC(=O)NO)cc1 | 0.991 (inactive) | 1.29 | 5550 | 5600
42 | O=C(O)CCC/C=C\C[C@@H]1[C@@H](CC[C@@H](O)CCc2ccccc2)[C@H](O)C[C@@H]1O | 0.863 (inactive) | 1.41 | 5880 | 6810
43 | CCCCNC(=O)NS(=O)(=O)c1ccc(CO)cc1 | 1.05 (inactive) | 0.775 | 5120 | 4890
44 | CC(C)OC(=O)CCC/C=C\C[C@H]1C(=O)C[C@@H](O)[C@@H]1/C=C/[C@@H](O)COc1cccc(C(F)(F)F)c1 | 0.919 (inactive) | 1.4 | 5960 | 6490
45 | CCOC(=O)/C=C/[C@H](CC(C)C)NC(=O)[C@H](CO)NC(=O)[C@@H](NC(=O)c1cccc(O)c1C)C(C)C | 0.61 (active) | 0.781 | 3640 | 5980
46 | CCCCCCCC/C=C\CCCCCCCC(=O)NCCS(=O)(=O)O | 0.992 (inactive) | 0.63 | 6150 | 6200
47 | CC(=O)OC1=C(C)NC(C)=C(OC(C)=O)C1c1ccccc1[N+](=O)[O-] | 0.849 (inactive) | 1.01 | 3570 | 4210
48 | CCCCC[C@H](O)/C=C/[C@@H]1[C@H]2C/C=C\CCCC(=O)O[C@H]2C[C@H]1O | 0.977 (inactive) | 1.29 | 5860 | 5990
49 | [O-]/[N+](=N/O[C@@H]1O[C@H](CO)[C@H](O)[C@H](O)[C@H]1O)N1CCCC1 | 0.904 (inactive) | 0.427 | 6560 | 7260
50 | O=C(O)CCC/C=C\C[C@@H]1[C@@H](/C=C/C(F)(F)COc2ccccc2)[C@H](O)C[C@@H]1O | 1.03 (inactive) | 1.05 | 5600 | 5440
51 | O=P(O)(O)O[C@@H]1[C@H](O)[C@H](O)[C@@H](OP(=O)(O)O)[C@H](OP(=O)(O)O)[C@H]1O | 0.931 (inactive) | 0.377 | 5940 | 6380
52 | CC#CCC(C)[C@@H](O)/C=C/[C@@H]1[C@H]2C/C(=C/CCCC(=O)O)C[C@H]2C[C@H]1O (stereo not given in full) | 0.965 (inactive) | 2.36 | 5460 | 5660
53 | CC(C)CCCC(C)NC(C)C (stereo not given) | 0.993 (inactive) | 0.874 | 8610 | 8670
54 | CCCCCCCCCCCCCCCCOC[C@H](COP(=O)([O-])OCC[N+](C)(C)C)OC | 0.789 (inactive) | 1.27 | 5780 | 7330
55 | CC(C)Oc1ccc(C(=O)c2ccc(NC3=NCCN3)cc2)cc1 | 1.07 (inactive) | 0.773 | 6020 | 5650
56 | O=C(O)CCCCCC[C@H]1C(=O)NC(=O)N1CCC(O)C1CCCCC1 (stereo not given in full) | 1.09 (inactive) | 1.38 | 6150 | 5640
57 | O=C1OC[C@@H](Cc2cccc(O)c2)[C@@H]1Cc1cccc(O)c1 | 0.923 (inactive) | 1.92 | 5590 | 6060
58 | NC(=NCC[C@H](N)C(=O)O)NO | 0.915 (inactive) | 0.994 | 4720 | 5160
59 | CCCCC[C@](C)(O)/C=C/[C@H]1[C@H](O)CC(=O)[C@@H]1CCCCCCC(=O)O | 1 (inactive) | 1.58 | 5750 | 5720
60 | CCCCC/C=C\C/C=C\CCCCCCCC(=O)OCC | 0.908 (inactive) | 0.749 | 4750 | 5230
